Test [1] can be described thus: CCTE_Shafer_MEA_dev_firing_rate_mean: CCTE's Neural Network Formation Assay for Mean Firing Rate, Shafer Lab (AID 2284031). The method in brief: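 Read-out: spike count/recording length, averaged over active electrodes, then AUC across days 5, 7, 9, 12. Rat cortical cultures on MEA; continuous 12-day exposure, media and treatment renewed DIV 5, 9; DMSO baseline.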

Test [2] is described as follows: CCTE_Shafer_MEA_dev_per_burst_spike_percent: CCTE's Neural Network Formation Assay for Percent of Spikes in a Burst, Shafer Lab (AID 2284032). The method in brief: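 Value is trapezoidal AUC over recordings on days 5, 7, 9 and 12 of the well-mean fraction of spikes falling in single-electrode bursts; rat cortical cultures exposed continuously from plating, treatment renewed DIV 5 and 9, fitted downward against DMSO.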

Test [3] is described as follows: CCTE_Shafer_MEA_dev_active_electrodes_number: CCTE's Neural Network Formation Assay for Number of Active Electrodes, Shafer Lab (AID 2284040; active = hit-call score of the fitted dose curve at least 0.9, where 1 is the maximum). In a few lines:
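Developing rat cortical networks on MEAs, exposed DIV 0–12. Value is the AUC of active-electrode counts (≥5 spikes/min) from days 5, 7, 9, 12, relative to DMSO.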

Test [4] can be described thus: CCTE_Shafer_MEA_dev_burst_rate: CCTE's Neural Network Formation Assay for Burst Rate, Shafer Lab (AID 2284042). The method in brief: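 Cells plated, treated day 0; recorded DIV 5, 7, 9, 12; fed and re-treated DIV 5, 9. Endpoint: bursts per recording time, active-electrode well mean, trapezoidal AUC, fitted in decreasing direction against DMSO baseline.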
Test [5] is described as follows: CCTE_Shafer_MEA_dev_per_burst_interspike_interval: CCTE's Neural Network Formation Assay for Burst Interspike Interval, Shafer Lab (AID 2284044). In a few lines: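 Readout is the average time between spikes inside single-electrode bursts, taken as a well mean across bursting electrodes. Cortical neurons from rat developed networks on MEA plates under continuous 12-day exposure; recordings on days 5, 7, 9 and 12 were integrated by trapezoidal AUC.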

A short description of test [6]: CCTE_Shafer_MEA_dev_burst_duration_mean: CCTE's Neural Network Formation Assay for Mean Burst Duration, Shafer Lab (AID 2284045). The method in brief:
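Network-formation assay in primary rat cortical neurons; treatment spans twelve days of development. Mean burst duration per well is integrated by trapezoidal AUC and fitted in the loss-of-signal direction against DMSO baseline.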

Test [7] in a line: CCTE_Shafer_MEA_dev_interburst_interval_mean: CCTE's Neural Network Formation Assay for Mean Interburst Interval, Shafer Lab (AID 2284046).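 Note: curve fitted for decrease in interburst interval relative to DMSO.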 In a few lines: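 Developing rat cortical networks on 48-well MEAs receive compound from the day of plating. Burst intervals from each active electrode are averaged per well, and AUC over the recording days is fitted in the negative direction against DMSO.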

A short description of test [8]: CCTE_Shafer_MEA_dev_inter_network_spike_interval_mean: CCTE's Neural Network Formation Assay for Mean Inter-network Spike Interval, Shafer Lab (AID 2284047). The method in brief:
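Rat cortical cultures, 1.5 x 10^5 cells/well on 48-well MEA plates; continuous exposure days 0–12, medium and compound refreshed DIV 5, 9. Mean time between consecutive network-spike peaks; AUC across DIV 5/7/9/12; DMSO baseline, negative fitting direction.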

Test [9] in a line: CCTE_Shafer_MEA_dev_network_spike_number: CCTE's Neural Network Formation Assay for Number of Network Spikes, Shafer Lab (AID 2284048). The method in brief: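 Extracellular recordings from 16-electrode wells track network formation in rat cortical cultures under continuous treatment from plating. The endpoint is network spike number, expressed as AUC across DIV 5–12 relative to DMSO vehicle.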

Test [10] in a line: CCTE_Shafer_MEA_dev_spike_duration_mean: CCTE's Neural Network Formation Assay for Mean Spike Duration, Shafer Lab (AID 2284051).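 Note: mean network spike duration pooled as area under curve over DIV 5 to 12 recordings.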 In a few lines:
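Readout is the average length of network spikes, clustered firing across electrodes, summed over DIV 5, 7, 9 and 12 as area under the curve. Neurons from rat cortex developed networks on MEA plates under continuous 12-day exposure.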

The nature of test [11]: CCTE_Shafer_MEA_dev_network_spike_duration_std: CCTE's Neural Network Formation Assay for Standard Deviation of Network Spike Duration, Shafer Lab (AID 2284052).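 Note: area under curve of spike duration SD across recording days 5 to 12; hits are decreases in network spike duration SD versus DMSO vehicle.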 In a few lines:
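Read-out is the trapezoidal area-under-the-curve across recordings made on days 5, 7, 9 and 12, fitted in the negative direction against DMSO baseline. Neurons were primary rat cortical cells treated from day 0, with treatment renewed at each feed.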

Test [12] can be described thus: CCTE_Shafer_MEA_dev_per_network_spike_spike_number_mean: CCTE's Neural Network Formation Assay for Mean Number of Spikes in a Network Spike, Shafer Lab (AID 2284053). The method in brief: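 Continuous twelve-day exposure of developing rat cortical networks grown over 16 microelectrodes per well; spontaneous firing is captured at four time points, and the per-network-spike spike number is integrated over development by trapezoidal AUC.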

A short description of test [13]: CCTE_Shafer_MEA_dev_per_network_spike_spike_percent: CCTE's Neural Network Formation Assay for Percent of Spikes in a Network Spike, Shafer Lab (AID 2284054). In a few lines: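 Developing networks of rat cortical neurons are dosed at day 0 and recorded extracellularly four times up to day 12. The endpoint is the area under the curve of percent spikes in network spikes, fitted in the negative direction relative to DMSO.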

Test [14] can be described thus: CCTE_Shafer_MEA_dev_LDH: CCTE's Lactate Dehydrogenase Assay for Cytotoxicity in the Neural Network Formation Assay, Shafer Lab (AID 2284068; active = hit-call score of the fitted dose curve at least 0.9, where 1 is the maximum;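 note: exposure for twelve days from plating with re-dosing on DIV 5 and 9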). The method in brief:
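Cytotoxicity companion to network-formation recordings: rat cortical neurons received compound over 12 days of development, re-dosed at DIV 5 and 9 feeds. Viability was inferred from LDH enzyme activity relative to DMSO.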

Test [15] in a line: CCTE_Shafer_MEA_dev_AB: CCTE's Alamar Blue Assay for Cytotoxicity in the Neural Network Formation Assay, Shafer Lab (AID 2284083; active = hit-call score of the fitted dose curve at least 0.9, where 1 is the maximum;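 note: resazurin reduction fluorescence as viability of cultured neurons; twelve days of exposure from plating with re-dosing on DIV 5 and 9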). The method in brief: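 Fluorescent resazurin reduction serves as the viability read-out, with DMSO as negative control and baseline. Cells were primary rat cortical neurons grown on MEA plates and dosed from day 0 to day 12, treatment renewed on DIV 5 and 9.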
A general note: The colour change of resazurin is a common sign of viable cells or microbes.

Test [16] is described as follows: CCTE_Shafer_MEA_dev_mutual_information_norm: CCTE's Neural Network Formation Assay for Mutual Information Normalization, Shafer Lab (AID 2284091). In a few lines: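 Exposure of primary rat cortical neurons began at plating and ran to DIV 12, with full media and treatment renewal after DIV 5 and 9 recordings. Mutual information AUC (DIV 5–12) was analysed for loss versus DMSO.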

Test [17] can be described thus: CCTE_Shafer_MEA_dev_correlation_coefficient_mean: CCTE's Neural Network Formation Assay for Mean Correlation Coefficient, Shafer Lab (AID 2284093). In a few lines: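 Read-out: well-mean correlation coefficient of spike trains between electrode pairs, collapsed over four recording days as trapezoidal area-under-the-curve. Developing rat cortical neuron networks grown on MEAs received test chemical continuously from plating.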

Test [18] in a line: UKN2_HCS_IMR90_neural_migration: University of Konstanz (UKN) Leist Lab Neural Crest Cell Migration Assay in human induced IMR90 Pluripotent Stem Cells (UKN2) (AID 2284204). The following applies: actives raise or lower the signal. The method in brief: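 Using a 96-well stopper format with PLO/laminin/fibronectin coating, neural crest cells from iPSC migrate in cytokine-supplemented N2-S medium; after 24 h, chemicals are applied for a further 24 h, then cells are imaged after dye staining.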

Test [19] can be described thus: IUF_NPC1b_proliferation_BrdU_72hr: Leibniz Research Institute for Environmental Medicine (IUF) 72-hour Neural Progenitor Cell Bromodeoxyuridine (BrdU) Proliferation Assay (NPC1b) (AID 2284207). The method in brief:
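Neural progenitor spheres of human fetal origin are treated for three days; BrdU added for the last 16 h is quantified by luminescence ELISA, with DMSO as baseline and EGF/FGF omission as positive control.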

Test [20] in a line: IUF_NPC1a_proliferation_area_72hr: Leibniz Research Institute for Environmental Medicine (IUF) 72-hour Neural Progenitor Cell Proliferation Area Assay (NPC1a) (AID 2284208). The method in brief: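 hNPC spheres (human fetal cortex, GW 16-19), one per poly-Hema U-bottom well; EGF+FGF medium; dosed day 0, no re-dosing; 72 h, 37C, 5% CO2; phase-contrast sphere area; DMSO = baseline; minus-GF = positive ctrl.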

Test [21] can be described thus: CCTE_Mundy_HCI_Cortical_Synap_Neur_Matur_NeuriteSpotCountPerNeuriteLength: CCTE's Synaptogenesis and Neurite Maturation Assay in rat cortical cells for Neurite Spot Count per Neurite Length, Mundy Lab (AID 2284210). The method in brief: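 Neurite-associated synapse density (synaptophysin puncta per unit neurite length) is measured by fluorescence high-content imaging in rat cortical cultures treated from DIV 7 and fixed at DIV 12, with DMSO as negative control.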

Test [22] in a line: CCTE_Mundy_HCI_Cortical_NOG_NeuriteCount: CCTE's Neurite Outgrowth Assay in rat cortical cells for Neurite Count, Mundy Lab (AID 2284212).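 Note: cells fixed about two days after chemical exposure began.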 The method in brief: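 Rat cortical primary cells; compound added 2 h post-plating, 1/10 dilution of working solution. Anti-betaIII-tubulin/AF488 ICC; ArrayScan neurite count vs DMSO.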

Broadly, the AC50 is the concentration at which the activity in the assay is half-maximal.

Inconclusive results are not listed. Activity calls are given as the source filed them. Rule for the calls, unless noted: active = hit-call score of the fitted dose curve at least 0.9, where 1 is the maximum; inactive = score below 0.9.

For the compound `CCOP(=O)(OCC)SCSCC`, the result in test [1], in test [2], in [3], in test [4], in test [5] and in [6] was inactive. Besides, the result in test [7], in test [8], in [9], in test [10], in [11] and in [12] was inactive. Further, the compound was classed as inactive in test [14], in test [15], in [16], in test [17], in [18] and in [19]. Further, the outcome in test [20] and in test [21] was inactive. For the same compound, the results for the AC50 in test [13] and in test [22] were 90.9 µM (active) and 78.6 µM (active), respectively.

Values taken from PubChem BioAssay (EPA / NIEHS).
